Data on five molecules can be found in PubChem BioAssay.

A short description of experiment [1]: rapamycin-like changes in RPL19A-GFP expression – cell-based, S. cerevisiae, multiplex flow cytometry, primary screen (AID 1862; in the data active = percent of DMSO control GFP below about 86%;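 note: lower values mimic rapamycin by blocking the RPL19A rise seen in DMSO cells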). As to conditions: S. cerevisiae RPL19A-GFP strain, flow cytometry fluorescence, 3 h; at 10 µM; stronger effect = lower value. For orientation: In flow cytometry, cells or beads pass a laser one at a time.
Experiment [2] can be described thus: TOR pathway GLN3 branch reporter MEP2-GFP changes – S. cerevisiae, multiplex flow cytometry, primary screen (AID 1867;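 active = GFP response, as percent of the DMSO control, above the screen-wide mean plus 3 SD, about 139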;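 note: median GFP channel fluorescence of barcode-gated MEP2-GFP cells measured by flow cytometry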). As to conditions: S. cerevisiae MEP2-GFP strain, 3 h, at 10 µM, stronger effect = higher value, 100% means same as DMSO wells.
A short description of experiment [3]: TOR pathway RTG branch CIT2 reporter changes – S. cerevisiae, GFP fusion, multiplex flow cytometry, primary screen (AID 1870;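 active = percent response above a set limit, the screen-wide mean plus 3 SD, cut at about 130% in these data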;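 note: barcoded CIT2-GFP strain pooled with four other GFP strains with rapamycin as positive control; median GFP fluorescence per well over plate mean of DMSO wells so 100% = DMSO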). The conditions noted are these: S. cerevisiae CIT2-GFP expression, 3 h, at 10 µM, stronger effect = higher value.
The nature of experiment [4]: TOR pathway LAP4-GFP level changes – S. cerevisiae, multiplex flow cytometry, primary screen (AID 1873;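 active = GFP signal, as percent of the solvent control, above the screen mean plus 3 SD, about 149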). As to conditions: S. cerevisiae LAP4-GFP expression, 3 h, at 10 µM, stronger effect = higher value.
The nature of experiment [5]: yeast AGP1-GFP level changes, GLN3 branch – cell-based, multiplex flow cytometry, S. cerevisiae, primary screen (AID 1887;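 active = GFP signal above the screen-wide mean plus 3 SD, that is over about 124.5% of the solvent control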;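 note: AGP1-GFP fusion strain of S. cerevisiae within a five-strain barcoded multiplex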). As to conditions: 3 h, at 10 µM, stronger effect = higher value.
The nature of experiment [6]: reduced mouse 2C T cell binding to pMHC/ICAM-1 vesicles – MLPCN validation set, flow cytometry, LFA-1/ICAM-1 modulator project, pilot screen (AID 2523;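 active = response below a set limit, under 55% cells CD8-positive and vesicle-bound, and CD8 cells' 90th-percentile brightness under 279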;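 for vesicle binding response: mean PE anti-B7-1 fluorescence of CD8+ cells relative to row control; 100% = QL9-loaded vesicles with DMSO vehicle in the same plate row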). As to conditions: 2C mouse CD8+ T cells, at 7 µM, stronger effect = lower value; double positive events: measured here: CD8+/vesicle+ event percentage.
Experiment [7] deals with Integrin beta-1 (Homo sapiens) + Integrin alpha-4 (Homo sapiens) (UniProt P13612+P05556). The experiment in a line: alpha4beta1 integrin LIBS antibody binding reduction – U937 cells, HUTS-21 mAb, flow cytometry, validation set, VLA-4 allosteric modulator project, pilot screen (AID 2674).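 Note: antibody binding induced by the VLA-4 ligand LDV present at three times its Kd; 0% = LDV ligand with antibody and no compound and 100% = antibody without LDV.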 As to conditions: HUTS-21 LIBS mAb binding, at 6.7 µM, stronger effect = higher value, binding induced by LDV ligand.
Chain of Integrin beta-1 (Homo sapiens) + Integrin alpha-4 (Homo sapiens) (P05556 whole entry, looked up): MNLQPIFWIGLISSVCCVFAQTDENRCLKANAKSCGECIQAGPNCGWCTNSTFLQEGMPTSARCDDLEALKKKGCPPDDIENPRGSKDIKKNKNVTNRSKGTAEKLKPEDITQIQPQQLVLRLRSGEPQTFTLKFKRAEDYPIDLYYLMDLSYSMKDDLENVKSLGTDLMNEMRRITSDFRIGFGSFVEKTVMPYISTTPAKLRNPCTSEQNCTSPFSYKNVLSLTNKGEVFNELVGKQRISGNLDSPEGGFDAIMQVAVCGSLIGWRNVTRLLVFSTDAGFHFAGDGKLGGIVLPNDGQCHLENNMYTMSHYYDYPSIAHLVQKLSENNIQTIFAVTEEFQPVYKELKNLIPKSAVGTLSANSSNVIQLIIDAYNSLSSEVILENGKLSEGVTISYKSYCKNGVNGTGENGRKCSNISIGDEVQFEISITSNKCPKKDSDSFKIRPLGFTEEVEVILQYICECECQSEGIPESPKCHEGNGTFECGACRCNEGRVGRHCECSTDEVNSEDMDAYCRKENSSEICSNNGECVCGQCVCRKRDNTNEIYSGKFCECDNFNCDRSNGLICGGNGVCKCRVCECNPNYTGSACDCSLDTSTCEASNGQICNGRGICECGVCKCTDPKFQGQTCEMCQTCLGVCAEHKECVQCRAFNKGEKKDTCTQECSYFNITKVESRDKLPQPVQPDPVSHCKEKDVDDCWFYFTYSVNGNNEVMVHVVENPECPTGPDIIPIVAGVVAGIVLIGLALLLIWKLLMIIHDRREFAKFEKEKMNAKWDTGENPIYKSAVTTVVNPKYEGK
Chain of Integrin beta-1 (Homo sapiens) + Integrin alpha-4 (Homo sapiens) (P13612 whole entry, looked up): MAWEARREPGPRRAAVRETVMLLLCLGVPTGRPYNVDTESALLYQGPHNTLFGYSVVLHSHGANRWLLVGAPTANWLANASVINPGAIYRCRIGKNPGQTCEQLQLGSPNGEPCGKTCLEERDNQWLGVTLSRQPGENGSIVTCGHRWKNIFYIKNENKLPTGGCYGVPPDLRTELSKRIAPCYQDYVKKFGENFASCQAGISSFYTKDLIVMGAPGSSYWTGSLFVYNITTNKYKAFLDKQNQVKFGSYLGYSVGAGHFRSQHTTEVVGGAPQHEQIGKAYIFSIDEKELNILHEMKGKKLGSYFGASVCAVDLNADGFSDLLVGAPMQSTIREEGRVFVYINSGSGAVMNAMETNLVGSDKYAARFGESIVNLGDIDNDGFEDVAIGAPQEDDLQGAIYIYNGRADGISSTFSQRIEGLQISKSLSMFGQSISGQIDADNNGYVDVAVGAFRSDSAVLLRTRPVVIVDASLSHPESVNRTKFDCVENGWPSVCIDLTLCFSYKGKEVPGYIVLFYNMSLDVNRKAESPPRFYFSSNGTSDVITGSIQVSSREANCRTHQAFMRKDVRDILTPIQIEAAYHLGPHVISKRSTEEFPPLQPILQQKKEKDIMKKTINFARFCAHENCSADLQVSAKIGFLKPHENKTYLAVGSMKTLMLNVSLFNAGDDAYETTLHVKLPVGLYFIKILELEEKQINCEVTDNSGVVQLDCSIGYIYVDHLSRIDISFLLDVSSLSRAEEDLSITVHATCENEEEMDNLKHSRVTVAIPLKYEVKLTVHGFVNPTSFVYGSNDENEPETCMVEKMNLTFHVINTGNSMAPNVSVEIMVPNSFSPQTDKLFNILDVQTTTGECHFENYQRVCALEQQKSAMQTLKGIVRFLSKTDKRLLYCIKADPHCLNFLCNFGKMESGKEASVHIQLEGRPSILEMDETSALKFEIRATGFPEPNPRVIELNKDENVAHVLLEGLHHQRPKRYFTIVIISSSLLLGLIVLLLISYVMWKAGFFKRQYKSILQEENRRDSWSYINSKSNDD

A short description of experiment [8]: calorie-restriction mimetic ROS inhibitors, yeast – validation compound set, pilot screen (AID 2706;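 active = superoxide response below 65% of plate, a cut near 3 SD across the whole screen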;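 note: yeast exposed to compound for one week at 30 degrees C before staining; 100% = mean of all compound wells on the same plate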). The conditions noted are these: S. cerevisiae aging, superoxide DHE fluorescence; at 10 µM, stronger effect = lower value.
Experiment [9] has as its target Beta-adrenergic receptor kinase 1 (Homo sapiens) (UniProt P25098). Nature of the experiment: GRK2 binders displacing RNA aptamer, biochemical, validation, human GRK2, bead flow cytometry (AID 488806;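 active = aptamer binding inhibition above 30%, about 3 SD of noise from non-fluorescent compounds; inactive = inhibition at or below 30%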). The conditions noted are these: bead-bound GRK2, FAM-aptamer displacement, at 10 µM, stronger effect = higher value.
Experiment [10] deals with AP-2 complex subunit beta (Homo sapiens) (UniProt P63010). Nature of the experiment: beta-arrestin/AP2 interaction blockers – biochemical, validation set, GST-AP2 beads, flow cytometry, pilot screen (AID 504541;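 active = inhibition above 54%, about 3 SD of non-fluorescent compounds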;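 note: AP2 carries R879A mutation and is captured from E. coli lysate; bead-bound FITC arrestin peptide fluorescence measuring arrestin peptide binding to AP2; 0% = DMSO wells and 100% = excess unlabeled arrestin peptide control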). As to conditions: FITC arrestin peptide, at 10 µM, stronger effect = higher value, AP2 beta2 appendage fragment, R879A mutant.
Chain of AP-2 complex subunit beta (Homo sapiens) (P63010 whole entry, looked up, the tested form may be a part, one chain of several): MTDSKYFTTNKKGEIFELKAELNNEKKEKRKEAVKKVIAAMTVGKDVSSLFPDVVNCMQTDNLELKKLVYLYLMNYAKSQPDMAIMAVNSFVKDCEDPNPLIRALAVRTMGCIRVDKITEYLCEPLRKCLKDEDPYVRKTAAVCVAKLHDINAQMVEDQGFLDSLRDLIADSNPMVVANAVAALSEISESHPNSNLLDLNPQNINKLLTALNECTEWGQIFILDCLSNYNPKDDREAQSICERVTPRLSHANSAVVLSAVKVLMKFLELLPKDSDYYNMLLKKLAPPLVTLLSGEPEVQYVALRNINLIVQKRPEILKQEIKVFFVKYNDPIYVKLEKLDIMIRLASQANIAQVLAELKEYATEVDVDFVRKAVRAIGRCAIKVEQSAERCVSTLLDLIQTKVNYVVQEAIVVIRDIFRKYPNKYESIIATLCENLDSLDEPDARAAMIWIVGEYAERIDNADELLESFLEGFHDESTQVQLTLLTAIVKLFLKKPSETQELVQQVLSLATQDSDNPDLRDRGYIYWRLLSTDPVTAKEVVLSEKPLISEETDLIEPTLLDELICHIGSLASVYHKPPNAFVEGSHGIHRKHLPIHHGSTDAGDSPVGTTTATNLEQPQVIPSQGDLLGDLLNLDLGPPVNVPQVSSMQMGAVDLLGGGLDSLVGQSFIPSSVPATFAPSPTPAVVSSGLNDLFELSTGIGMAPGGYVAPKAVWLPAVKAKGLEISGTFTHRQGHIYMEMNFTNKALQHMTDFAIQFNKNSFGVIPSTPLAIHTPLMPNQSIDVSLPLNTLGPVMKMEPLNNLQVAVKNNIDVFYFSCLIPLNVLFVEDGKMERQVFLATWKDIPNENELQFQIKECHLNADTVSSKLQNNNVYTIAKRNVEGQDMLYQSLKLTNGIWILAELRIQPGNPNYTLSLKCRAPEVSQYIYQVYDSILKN
Experiment [11] is described as follows: cytosolic pH regulators acting via V-ATPase – S. cerevisiae, pHLuorin, HTS validation (AID 504600; in the data active = response above about 15%;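 note: plate controls were DMSO for no effect and reference compound for full effect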). The conditions noted are these: V-ATPase proton transport, at 10 µM, stronger effect = higher value.
For experiment [12], the system named is anti-desmoglein-3 scFv antibody binding to human DSG3. The experiment in a line: blockers of pathogenic pemphigus antibody–desmoglein-3 binding – biochemical, validation compound set, bead-based, flow cytometry, pilot screen (AID 588368;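 active = binding below the plate cutoff, the plate median minus 3 SD, with a reading above zero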;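 note: signal is the median channel fluorescence of bead-bound GFP antibody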). The conditions noted are these: Protein G beads, DSG3-Fc, scFv-GFP binding, at 10 µM, stronger effect = lower value.
Experiment [13] in a line: Nile Red efflux blockade in pump-expressing yeast – validation compound set, multiplex, phenotypic, pilot screen (AID 588506;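 active = efflux inhibition above 0.42, the validation set average plus 4 SD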;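 note: Nile Red retained in cells so higher fluorescence means more efflux inhibition; 0 = negative control wells and 1 = enniatin B 25 µM full block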). The conditions noted are these: S. cerevisiae pump-expressing triplex, Nile Red efflux flow cytometry; at 10 µM; stronger effect = higher value; the pumps come from Candida albicans.
Experiment [14] has as its target ATP-binding cassette sub-family B member 6 (Homo sapiens) (UniProt Q9NP58). Nature of the experiment: blockers of ABCB6-driven porphyrin uptake – K562-ABCB6 cells, flow cytometry, validation set, pilot screen (AID 588550;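 active = inhibition above the screen-wide mean plus 3 SD, about 51%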;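 note: 0% = DMSO wells and 100% = benzethonium chloride 70 µM positive control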). The conditions noted are these: K562-ABCB6 porphyrin accumulation, 1 h, at 10 µM, stronger effect = higher value.
Experiment [15] can be described thus: AML differentiation inducers, ER-HoxA9 marrow cells – cell-based, GFP/MAC1 double positive, flow cytometry, validation set, primary screen (AID 588685;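 active = differentiation response of at least 50%, scaled between solvent and reference control, from cells with both markers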;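 note: compound exposure lasts four days before antibody staining and flow analysis; 0% = DMSO wells and 100% = 5 µM fulvestrant positive control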). The conditions noted are these: stronger effect = higher value, normalized: vehicle 0, fulvestrant 100.

Records with an inconclusive call do not appear. Calls of active or inactive are those of the source.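 Rule for the calls, unless noted: active = inhibition above 50%, about 3 SD of the validation set; inactive = the rest.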

Chain of Beta-adrenergic receptor kinase 1 (Homo sapiens) (P25098 whole entry, looked up): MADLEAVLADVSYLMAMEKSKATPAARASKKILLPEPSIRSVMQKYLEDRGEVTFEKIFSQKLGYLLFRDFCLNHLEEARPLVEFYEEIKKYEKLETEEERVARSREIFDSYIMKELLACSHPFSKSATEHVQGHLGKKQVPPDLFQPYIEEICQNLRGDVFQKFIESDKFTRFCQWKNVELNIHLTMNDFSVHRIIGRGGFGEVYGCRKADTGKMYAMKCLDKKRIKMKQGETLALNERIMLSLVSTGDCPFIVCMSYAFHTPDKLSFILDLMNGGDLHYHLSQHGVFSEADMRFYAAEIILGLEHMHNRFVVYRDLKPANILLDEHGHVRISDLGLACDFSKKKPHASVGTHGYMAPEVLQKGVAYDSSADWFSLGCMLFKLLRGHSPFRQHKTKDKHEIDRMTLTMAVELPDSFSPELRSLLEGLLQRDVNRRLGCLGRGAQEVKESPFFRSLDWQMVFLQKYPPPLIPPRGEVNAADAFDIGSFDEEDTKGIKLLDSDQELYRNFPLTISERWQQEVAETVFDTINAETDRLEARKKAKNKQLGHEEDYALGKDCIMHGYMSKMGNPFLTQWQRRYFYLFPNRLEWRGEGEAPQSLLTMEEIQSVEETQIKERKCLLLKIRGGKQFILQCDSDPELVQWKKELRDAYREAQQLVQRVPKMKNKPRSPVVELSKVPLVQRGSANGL
Chain of ATP-binding cassette sub-family B member 6 (Homo sapiens) (Q9NP58 whole entry, looked up): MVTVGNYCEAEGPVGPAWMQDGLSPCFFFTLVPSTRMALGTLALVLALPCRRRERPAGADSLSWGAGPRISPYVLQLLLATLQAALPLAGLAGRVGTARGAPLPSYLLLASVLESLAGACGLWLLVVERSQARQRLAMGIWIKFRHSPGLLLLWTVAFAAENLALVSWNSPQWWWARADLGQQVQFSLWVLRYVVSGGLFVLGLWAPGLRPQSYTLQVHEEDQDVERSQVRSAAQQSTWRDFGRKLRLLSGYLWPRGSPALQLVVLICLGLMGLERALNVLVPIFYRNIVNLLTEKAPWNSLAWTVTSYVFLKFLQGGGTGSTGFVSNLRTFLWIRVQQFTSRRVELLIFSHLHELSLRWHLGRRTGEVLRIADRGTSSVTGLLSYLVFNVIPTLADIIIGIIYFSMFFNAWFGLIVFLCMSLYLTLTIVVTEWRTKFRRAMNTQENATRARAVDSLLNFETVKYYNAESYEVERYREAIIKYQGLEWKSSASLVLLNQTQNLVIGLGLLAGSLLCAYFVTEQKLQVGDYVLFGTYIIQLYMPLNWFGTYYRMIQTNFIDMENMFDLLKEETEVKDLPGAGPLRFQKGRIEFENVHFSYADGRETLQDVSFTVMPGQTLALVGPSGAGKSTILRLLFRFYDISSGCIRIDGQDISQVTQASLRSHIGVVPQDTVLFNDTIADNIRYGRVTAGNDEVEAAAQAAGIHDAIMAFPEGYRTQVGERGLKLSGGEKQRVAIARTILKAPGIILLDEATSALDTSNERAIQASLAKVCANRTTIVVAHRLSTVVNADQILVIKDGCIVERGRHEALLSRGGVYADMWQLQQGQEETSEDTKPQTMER

In general, inhibition refers to the drop in the measured response relative to a control, in per cent. As to `Cc1ccc2c(c1)C(O)(c1c(C)[nH]c3ccccc13)C(=O)N2` (stereo not given), in experiment [1], the percent of DMSO control GFP is 98.6% (inactive). For the same molecule, the figures for the GFP response vs DMSO in experiment [2] and in [4] were 97.9% (inactive) and 96.4% (inactive), respectively. For the same molecule, in experiment [3], the percent response of DMSO control was 106% (inactive). Also, in experiment [5], the GFP response, % of DMSO was 90.1% (inactive). The double positive events in experiment [6] worked out at 57.8%. For the same molecule, the vesicle binding response in [6] is 259% (inactive). Also, the inhibition in experiment [7] was -4.9% (inactive); in experiment [10], -11.2% (inactive); in experiment [14], 5% (inactive). Moreover, in experiment [8], the superoxide response (% of plate) is 98.1% (inactive). Also, the aptamer binding inhibition in [9] was -1% (inactive). In addition, the response in experiment [11] was -5.66% (inactive). Also, the binding (% of control) in [12] is 102% (inactive). For the same molecule, in experiment [13], the efflux inhibition (fraction of control) was 0.1 (inactive). Further, in experiment [15], the differentiation response is -34.1% (inactive).

With `O=C(CCCCC(=O)NC1CCCC1)NC1CCCC1`, the percent of DMSO control GFP in experiment [1] was 96.8% (inactive). The GFP response vs DMSO in experiment [2] was 102% (inactive); in [4], 95.4% (inactive). Also, the percent response of DMSO control in [3] was 105% (inactive). For the same molecule, in experiment [5], the GFP response, % of DMSO is 93.7% (inactive). Besides, the double positive events in experiment [6] worked out at 53.7%. For the same molecule, the vesicle binding response in [6] is 181% (inactive). For the same molecule, the inhibition in experiment [7] is 10% (inactive); in [10], 3.46% (inactive); in [14], 6% (inactive). Besides, the superoxide response (% of plate) in experiment [8] was 103% (inactive). Moreover, the aptamer binding inhibition in [9] is 0% (inactive). In addition, in [11], the response was 3.11% (inactive). The binding (% of control) in [12] is 102% (inactive). Moreover, the efflux inhibition (fraction of control) in [13] was 0.29 (inactive). Also, the differentiation response in [15] was -11.5% (inactive).

As to `CC(C)(C)c1csc(N/N=C/c2cccnc2)n1`, in experiment [1], the percent of DMSO control GFP is 99% (inactive). Besides, the GFP response vs DMSO in experiment [2] was 106% (inactive); in experiment [4] it was 107% (inactive). The percent response of DMSO control in [3] was 95.9% (inactive). Moreover, the GFP response, % of DMSO in experiment [5] is 87.4% (inactive). For the same molecule, in [6], the double positive events amounted to 53.8%. Also, the vesicle binding response in experiment [6] is 163% (inactive). Further, the inhibition in [7] was 17.5% (inactive); in experiment [10] it was 5.38% (inactive); in experiment [14], 7% (inactive). Also, the superoxide response (% of plate) in [8] was 96% (inactive). Moreover, the aptamer binding inhibition in experiment [9] is 5% (inactive). For the same molecule, the response in experiment [11] is 1.92% (inactive). For the same molecule, the binding (% of control) in experiment [12] is 99.3% (inactive). Besides, the efflux inhibition (fraction of control) in experiment [13] is -0.12 (inactive). In addition, in experiment [15], the differentiation response is 4.64% (inactive).

On to `COc1ccc(C2(CCN=Cc3ccc(N(C)C)cc3)CCOC(C)(C)C2)cc1` (stereo not given), for which the percent of DMSO control GFP in [1] is 104% (inactive). In addition, the values for the GFP response vs DMSO in experiment [2] and in [4] were 102% (inactive) and 95.4% (inactive), respectively. In experiment [3], the percent response of DMSO control was 99.8% (inactive). Besides, the GFP response, % of DMSO in experiment [5] is 95.2% (inactive). In addition, the double positive events in experiment [6] came out at 58.8%. Besides, the vesicle binding response in [6] is 222% (inactive). Also, the inhibition is -3.97% (inactive) in experiment [7], -3.62% (inactive) in experiment [10] and 12% (inactive) in [14]. Moreover, in experiment [8], the superoxide response (% of plate) was 98.3% (inactive). The aptamer binding inhibition in experiment [9] was 0% (inactive). Besides, the response in experiment [11] was -4.5% (inactive). For the same molecule, the binding (% of control) in [12] was 128% (inactive). For the same molecule, the efflux inhibition (fraction of control) in [13] is -0.24 (inactive). In addition, the differentiation response in experiment [15] was 7.87% (inactive).

In the case of `O=C(Nc1cccc(Cl)c1)N1CCN2C(=O)c3ccccc3C12c1ccccc1` (stereo not given), the percent of DMSO control GFP in experiment [1] was 100% (inactive). Besides, the GFP response vs DMSO was 98.9% (inactive) in experiment [2] and 92.3% (inactive) in experiment [4]. Moreover, the percent response of DMSO control in [3] was 96.9% (inactive). The GFP response, % of DMSO in experiment [5] was 96.3% (inactive). Further, the double positive events in [6] amounted to 58.4%. For the same molecule, the vesicle binding response in experiment [6] was 153% (inactive). Also, the inhibition in experiment [7] was 0.69% (inactive); in experiment [10], 0.48% (inactive); in [14], 7% (inactive). Also, in [8], the superoxide response (% of plate) was 92.6% (inactive). For the same molecule, in [9], the aptamer binding inhibition is 3% (inactive). The response in [11] was 2.99% (inactive). The binding (% of control) in [12] was 102% (inactive). Besides, in experiment [13], the efflux inhibition (fraction of control) is 0.29 (inactive). The differentiation response in experiment [15] is -13.1% (inactive).
